In PubChem BioAssay AID504466 (National Center for Advancing Translational Sciences (NCATS), 2011):
Screen size: about 330,000 compounds; about 4,200 (1.3%) were called active. Inconclusive results (about 6%) are left out. This is one part of a sample in which actives are shown more often than they occur. A number with no mark means an inactive call. The call rests on the fitted dose curve; in most records, active means well fitted activation curve with a large enough effect; inconclusive means small, poorly fitted or top-dose-only effect; inactive means no such curve, though single readings can be large or run the other way.
Potency means the concentration at half of the fitted maximal effect.

Assay: qHTS screen for small molecules that induce genotoxicity in human embryonic kidney (HEK293T) cells expressing luciferase-tagged ELG1; further: nearly all actives have a fitted effect of over 60% in size; on activity change, positive = activation: % of control where 0% means no effect
Details: HEK293T ELG1-luciferase reporter, luminescence, 16 h; series mostly up to 46 µM; activity change, positive = activation: at the top concentration
Procedure, shortened: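 Quantitative HTS format in 1536-well plates. HEK293T ELG1-luciferase reporter cells receive test compound and are incubated 16 hr at 37 °C, 5% CO2; ONE-Glo added, 30 min room temperature, then luminescence read.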
With `CCOC(=O)C1=CN(Cc2ccc(Br)cc2)S(=O)(=O)NC1C` (configuration not stated) the “activity change, positive = activation” value was 2.38%. In the case of `C=CCC[C@@H](Cc1ccc(F)cc1)C(=O)OC[C@H](Cc1c[nH]c2ccccc12)NC(=O)[C@@H](CC=C)CC(=O)N(CCO)Cc1ccccc1`, the “activity change, positive = activation” value was -11%. In the case of `O=C(COC(=O)c1ccco1)Nc1ccc(Cl)cn1`, the “activity change, positive = activation” value was 0.922%. With `Cc1ccc(OCCCC(=O)N2CCOCC2)c(C)c1` the Potency was 20.6 µM (active). In the case of `CC(C)CNS(=O)(=O)c1ccc(C(=O)Nc2ccc3c(c2)OCO3)cc1`, the “activity change, positive = activation” value was 4.37%. With `COc1ccc(Nc2nc(NCc3ccco3)nc(N/N=C/c3ccccc3Cl)n2)cc1` the “activity change, positive = activation” value was -0.416%. With `Cc1nn(Cc2ccc(Cl)c(Cl)c2)c(C)c1NC(=O)c1cc(C2CC2)on1` the “activity change, positive = activation” value was 2.15%. In the case of `CCOC(=O)C1CCCN(C(=O)CSc2nnc3nc(C)cc(C)n23)C1` (configuration not stated), the “activity change, positive = activation” value was 0.58%. In the case of `CC[C@@H]1CCCCc2ccccc2[C@@H](C(=O)C[C@H](O)CC(C)=O)OC1=O`, the “activity change, positive = activation” value was 0.282%. With `O=C(N[C@@H]1C/C=C\C[C@@H](CC(=O)N(CCO)Cc2ccccc2)C(=O)N[C@H](Cc2ccccc2)COC1=O)OCC1c2ccccc2-c2ccccc21` the “activity change, positive = activation” value was -0.759%. With `CC1CN(C(=S)SCC(=O)c2ccccc2)CC(C)O1` (configuration not stated) the “activity change, positive = activation” value was 14.6%. For `C[C@@H](CN1CCC[C@H]1CN1C(N)=NC[C@@H]1Cc1ccccc1)N1C[C@@H](Cc2ccccc2)N(CCCC2CCCC2)C1=N`, the “activity change, positive = activation” value was 0.226%. For `COc1ccc(S(=O)(=O)N2CCCCCC2)cc1NC(=O)Cc1ccc(OC)c(OC)c1`, the “activity change, positive = activation” value was -1.59%. In the case of `CCCN(CC1CC1)C(=O)COC(=O)c1ccc(C)cc1O`, the “activity change, positive = activation” value was 0.402%. In the case of `Cc1ccc(NC(=O)COC(=O)C2CC2)cc1S(=O)(=O)N1CCOCC1`, the “activity change, positive = activation” value was -0.783%. In the case of `O=C(Oc1ccc(Br)cc1)c1cccnc1`, the “activity change, positive = activation” value was -2.16%. For `CCCCCCOc1ccc(OC(=O)c2cccnc2)cc1`, the “activity change, positive = activation” value was 3.9%. For `C=CC[C@@H](CC(=O)N[C@H](CO)Cc1ccccc1)C(=O)N[C@@H](COC(=O)[C@@H](CC=C)Cc1ccc(F)cc1)Cc1c[nH]c2ccccc12`, the “activity change, positive = activation” value was 0.481%. For `CC[C@]1(C(=O)OC)[C@H]2C(=O)N(Cc3ccccc3)C(=O)[C@H]2[C@H]2CN=C(SCc3ccc(Cl)cc3)N21`, the “activity change, positive = activation” value was -5.96%. For `COc1ccccc1N(CCOc1ccccc1)S(=O)(=O)c1ccccc1`, the “activity change, positive = activation” value was -3.11%. With `CCCCCCOC(=O)NCC(O)c1ccccc1` (configuration not stated) the Potency was 18.4 µM (active). In the case of `CN(c1ccccc1)S(=O)(=O)c1cc(C(=O)N2CCN(c3ncccn3)CC2)ccc1Cl`, the “activity change, positive = activation” value was -4.11%. For `N#Cc1nc(-c2cccc3ccccc23)oc1N`, the “activity change, positive = activation” value was 9.19%. In the case of `Cc1cccc(NC(=O)Nc2cccc(Oc3c(F)c(F)c(F)c(F)c3F)c2)c1`, the “activity change, positive = activation” value was 0.228%. For `FC(F)(F)c1nc2ccccc2nc1N/N=C/c1ccc(Cl)cc1`, the “activity change, positive = activation” value was -2.13%. For `Cc1ccc(C(=O)Nc2nnc(-c3cccs3)s2)cc1C`, the Potency was 8.2 µM (active). For `COc1ccc(-c2nc(-c3ccccc3)no2)c(OC)c1`, the Potency was 0.058 µM (active). For `CC1(C)Cc2ccccc2/C(=C/C(=O)c2ccccc2)N1`, the “activity change, positive = activation” value was -2.7%. For `CN(C(=O)CSc1cccc[n+]1[O-])C1CCCCC1`, the “activity change, positive = activation” value was 2.05%. For `COc1ccc2nc(NC(=O)c3ccc(Br)s3)sc2c1`, the Potency was 2.82 µM (active). In the case of `C/C(=N\Nc1ncc(Cl)cc1Cl)c1ccc(S(=O)(=O)NCc2ccco2)cc1`, the “activity change, positive = activation” value was 0.852%. For `CN(c1ccc(C(=O)N2CCc3ccccc3C2)cc1)S(C)(=O)=O`, the “activity change, positive = activation” value was 0.636%. With `CN1C(=O)c2cccc3c(N)ccc(c23)C1=O` the “activity change, positive = activation” value was 0.137%. In the case of `COC(=O)[C@@]1(C)[C@H]2C(=O)N(Cc3ccccc3)C(=O)[C@H]2[C@H]2CN=C(SCC3CC3)N21`, the “activity change, positive = activation” value was 1.44%. In the case of `C/C(=N\Nc1ccc(S(N)(=O)=O)cc1[N+](=O)[O-])c1cccs1`, the “activity change, positive = activation” value was 13.8%. In the case of `COc1ccc(C(=O)Nc2ccccc2C(=O)N/N=C/c2ccc(O)c(OC)c2)cc1`, the “activity change, positive = activation” value was -12.2%. In the case of `Cc1ccccc1N1CCN(CCCOc2ccc3c(C)cc(=O)oc3c2)CC1`, the “activity change, positive = activation” value was 0.148%. In the case of `COc1ccc(-n2nnnc2CNC(=O)c2ccc3ccccc3c2)cc1`, the “activity change, positive = activation” value was -1.6%. With `O=C(NCCCn1ccnc1)c1cc(-c2ccccc2)on1` the Potency was 14.6 µM (active). For `CN(C)c1nc(=Nc2cccc(Cl)c2)ss1`, the “activity change, positive = activation” value was 2.77%. With `Cn1c(=O)n(C)c2cc(NS(=O)(=O)c3ccc(F)cc3)ccc21` the Potency was 18.3 µM (active). With `Nc1ncnc2c1ncn2[C@@H]1O[C@H](CNCc2cccn2-c2nccs2)[C@@H](O)[C@H]1O` the “activity change, positive = activation” value was 4.38%. With `COc1ccc(/C=C(\C#N)C(=O)ONC2=NCCCCC2)cc1` the “activity change, positive = activation” value was -2.29%. For `COC(=O)c1c(NC(C)=O)sc(C(=O)Nc2ccccc2OC)c1C`, the “activity change, positive = activation” value was 0.157%. With `O=C(Nc1cccc([N+](=O)[O-])c1)c1ccc2c(c1)OCO2` the “activity change, positive = activation” value was 11.2%. For `O=C1CSc2ccc(C(=O)NCc3ccccn3)cc2N1`, the “activity change, positive = activation” value was 6.33%. For `CNC(=O)c1ccc2nc(NC(C)=O)sc2c1`, the Potency was 18.4 µM (active). With `CC[C@@]1(C(=O)OC)N[C@H](CN(C)C(C)=O)[C@@H]2C(=O)N(C)C(=O)[C@@H]21` the “activity change, positive = activation” value was 1.22%. In the case of `O=C(Cn1cnc2c(OCc3ccccc3)ncnc21)NCCCn1ccnc1`, the “activity change, positive = activation” value was 0.984%. For `CCOC(=O)C1CCN(C(=O)CN2C(=O)NC(C)(c3ccc4cc(OC)ccc4c3)C2=O)CC1` (configuration not stated), the “activity change, positive = activation” value was -5.31%. With `Cc1ccc(-c2nc3ccccc3[nH]2)cc1N` the Potency was 1.64 µM (active). For `COc1cc2ccccc2cc1C(=O)Nc1ccncc1`, the Potency was 16.4 µM (active). With `Cc1ccc2nc(-c3ccc(NC(=O)CN(C)S(=O)(=O)c4ccccc4)cc3)sc2c1` the Potency was 5.8 µM (active). For `CN(CC(=O)O)C(=O)c1ccccc1`, the “activity change, positive = activation” value was 2.86%. In the case of `O=C(COc1ccccc1F)NNC(=O)c1cc(Br)ccc1Cl`, the “activity change, positive = activation” value was -1.83%. For `COc1ccc(Cl)cc1NC(=O)COC(=O)c1ccc(Br)o1`, the “activity change, positive = activation” value was 1.48%. For `Cc1cc(=O)n2[nH]c(-c3sccc3-n3c(C)ccc3C)cc2n1`, the “activity change, positive = activation” value was -4.68%. With `NC(=O)c1c(NC(=O)c2ccccc2)sc2c1CCCC2` the Potency was 8.2 µM (active). For `Cc1ccc(C(=O)Nc2ccc3c(c2)OCCO3)cc1S(=O)(=O)N1CCOCC1`, the “activity change, positive = activation” value was 10.5%. With `CCN(C[C@H]1N[C@@](Cc2ccccc2)(C(=O)OC)[C@H]2C(=O)N(Cc3ccccc3)C(=O)[C@@H]12)C(=O)c1ccc(C)cc1` the “activity change, positive = activation” value was -3.2%. With `O=C(Nc1cc(S(=O)(=O)N2CCOCC2)ccc1N1CCOCC1)c1c(F)cccc1Cl` the “activity change, positive = activation” value was -0.0492%. With `Cc1noc(C)c1NC(=O)Nc1ccc2c(c1)C(=O)N([C@H](C)CO)C[C@H](C)[C@@H](CN(C)S(=O)(=O)c1cn(C)cn1)O2` the “activity change, positive = activation” value was 2.22%.
